Our source for the growth values is PubChem BioAssay (NCI).

Test systems include NCI-H23 lung; NCI-H226 lung; NCI-H322M lung; HOP-62 NSCLC; NCI-H460 lung; HOP-92 NSCLC; NCI-H522 lung; A549/ATCC NSCLC; 786-0 renal; COLO 205 colon; DU-145 prostate; K-562 leukemia; MALME-3M melanoma; MDA-MB-231 breast; SF-268 CNS; SF-295 CNS; SF-539 CNS; UACC-257 melanoma; M14 melanoma.
What all share (experiment): NCI-60 one-dose screen, 48 h (100 = growth as untreated, 0 = no growth, -100 = all killed)
Holding throughout (conditions): 10 µM unless noted

Each structure is given as a SMILES string. Compounds without any hit were thinned out: in the full panel of roughly 83,000, 20% have a hit.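 Testing used 96-well plates and a 48-hour single-concentration exposure. Example: -40 means 40% of the starting cells died.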 A number with no mark means an inactive call. Active and inactive are the calls of the source. The calls were made as follows: active = growth percent below 10; inactive = the rest.

`c1ccc(-c2nnc(Nc3ccc4c(c3)OCCO4)o2)c(NCc2ccncc2)c1`: the growth in the experiment on NCI-H23 lung is 2.75% (active); with NCI-H226 lung, -9.34% (active); with NCI-H322M lung, 40.4%; in the experiment with HOP-62 NSCLC, 25.3%; with NCI-H460 lung it was 4.52% (active); with HOP-92 NSCLC, 77.7%. Also, the growth was -34.5% (active) in the experiment with NCI-H522 lung; 22.6% with A549/ATCC NSCLC; 17.1% in the experiment with 786-0 renal; -68.8% (active) in the experiment on COLO 205 colon; -22% (active) with DU-145 prostate; 12.1% in the experiment on K-562 leukemia. Further, the growth with MALME-3M melanoma is 53.6%; with MDA-MB-231 breast, 15.4%; with SF-268 CNS, 14.3%; with SF-295 CNS, 3.68% (active); with SF-539 CNS, -2.94% (active); with UACC-257 melanoma it was 68.3%. For the same compound, in the experiment on M14 melanoma, the growth is -17.8% (active).
Consider `CCn1cc(C2NC(=O)c3ccccc3N2)c2cccc(C)c21` (configuration not stated), for which the growth was 30.1% in the experiment with NCI-H23 lung; 57.2% in the experiment with NCI-H226 lung; 36.7% in the experiment with NCI-H322M lung; 31.6% in the experiment on HOP-62 NSCLC; 1.6% (active) with NCI-H460 lung; 80.5% with HOP-92 NSCLC. The growth in the experiment with NCI-H522 lung is -39.8% (active); in the experiment with A549/ATCC NSCLC, 18.4%; in the experiment on 786-0 renal, 39.4%; in the experiment on COLO 205 colon, -17.3% (active); in the experiment with DU-145 prostate, 12.2%; in the experiment with K-562 leukemia it was 3.49% (active). Further, the growth in the experiment on MALME-3M melanoma was 48%; in the experiment on MDA-MB-231 breast it was 15.3%; in the experiment on SF-268 CNS, 43.2%; in the experiment with SF-295 CNS, 3.52% (active); with SF-539 CNS, -49.7% (active); in the experiment with UACC-257 melanoma, 66.7%. The growth in the experiment with M14 melanoma was 8.05% (active).
Take `COc1cc(/C=N/NC(=O)c2ccccc2Nc2cccc(C(F)(F)F)c2)ccc1O`: the growth was 91.5% in the experiment with NCI-H23 lung; 88.3% in the experiment on NCI-H226 lung; 103% in the experiment with NCI-H322M lung; 93.4% in the experiment with HOP-62 NSCLC; 100% in the experiment on NCI-H460 lung; 67.6% with HOP-92 NSCLC. Besides, the growth in the experiment with NCI-H522 lung was 81.9%; in the experiment with A549/ATCC NSCLC, 100%; with 786-0 renal, 75.7%; in the experiment with COLO 205 colon, 106%; with DU-145 prostate, 89.7%; in the experiment with K-562 leukemia, 77.9%. For the same compound, the growth is 106% in the experiment with MALME-3M melanoma; 71.6% with MDA-MB-231 breast; 81.5% in the experiment with SF-268 CNS; 93.5% in the experiment with SF-295 CNS; 105% in the experiment with SF-539 CNS; 23.8% in the experiment with UACC-257 melanoma. Further, in the experiment on M14 melanoma, the growth was 73.9%.
Take `FC(F)(F)c1cccc(Oc2ccc(Nc3ncnc4ccc(OCCCN5CCOCC5)cc34)cc2Cl)c1`: the growth was 76.1% in the experiment with NCI-H23 lung; 84.7% in the experiment on NCI-H226 lung; 37.5% in the experiment on NCI-H322M lung; 62.3% in the experiment on HOP-62 NSCLC; 14.2% in the experiment with NCI-H460 lung; 41.5% in the experiment with HOP-92 NSCLC. For the same compound, the growth in the experiment on NCI-H522 lung was 35.1%; in the experiment with A549/ATCC NSCLC, 49.4%; in the experiment with 786-0 renal it was 44.6%; in the experiment on COLO 205 colon, 47%; in the experiment with DU-145 prostate, 43%; in the experiment on K-562 leukemia, 1.77% (active). Further, the growth with MALME-3M melanoma is -4.17% (active); in the experiment with MDA-MB-231 breast, 22.4%; in the experiment with SF-268 CNS, 55.6%; with SF-295 CNS it was 25.7%; with SF-539 CNS, 60.8%; in the experiment with UACC-257 melanoma, 40.1%. The growth in the experiment with M14 melanoma was -36% (active).
For the compound `CCOC(=O)c1c(O)cc(-c2ccccc2)cc1-c1sc(N(C)Cc2ccccc2)nc1Cl`, the growth is 98.7% in the experiment with NCI-H23 lung; 94% in the experiment on NCI-H226 lung; 106% in the experiment on NCI-H322M lung; 104% with HOP-62 NSCLC; 102% with NCI-H460 lung; 91.3% with HOP-92 NSCLC. Moreover, the growth was 86.4% in the experiment on NCI-H522 lung; 98.8% with A549/ATCC NSCLC; -97.1% (active) with 786-0 renal; 106% in the experiment with COLO 205 colon; 108% in the experiment with DU-145 prostate; 93.4% in the experiment with K-562 leukemia. The growth is 100% in the experiment with MALME-3M melanoma; 103% with MDA-MB-231 breast; 95.8% with SF-268 CNS; 99.6% in the experiment with SF-295 CNS; 97% in the experiment on SF-539 CNS; 96.1% in the experiment on UACC-257 melanoma. In addition, the growth in the experiment with M14 melanoma was -85% (active).
With `Cc1nc2sc(C(=O)Nc3cccc(Br)c3)c(N)c2cc1C(=O)c1ccc(C(F)(F)F)cc1`, the growth is 75.1% with NCI-H23 lung; 92% in the experiment with NCI-H226 lung; 65.7% in the experiment on NCI-H322M lung; 60.6% in the experiment with HOP-62 NSCLC; 63.7% with NCI-H460 lung; 80% with HOP-92 NSCLC. In addition, the growth in the experiment on NCI-H522 lung is 84.7%; with A549/ATCC NSCLC, 74.7%; in the experiment with 786-0 renal it was 86.4%; with COLO 205 colon, 86.7%; in the experiment with DU-145 prostate, 69.3%; in the experiment with K-562 leukemia, 84.2%. Further, the growth with MALME-3M melanoma is 81%; in the experiment with MDA-MB-231 breast, 63.8%; with SF-268 CNS, 79.4%; in the experiment with SF-295 CNS, 67.7%; with SF-539 CNS, 56.5%; in the experiment on UACC-257 melanoma, 95.2%. For the same compound, the growth in the experiment with M14 melanoma was 69.2%.
With `CN1CCN(c2ccc3nc(-c4cc(C(C)(C)C)c(O)c(C(C)(C)C)c4)[nH]c3c2)CC1`, the growth is 92.6% in the experiment on NCI-H23 lung; 96% in the experiment with NCI-H226 lung; 81% with NCI-H322M lung; 69.8% in the experiment on HOP-62 NSCLC; 3.88% (active) in the experiment with NCI-H460 lung; 48.6% with HOP-92 NSCLC. The growth is 75.5% in the experiment on NCI-H522 lung; 53.4% with A549/ATCC NSCLC; 55.4% with 786-0 renal; -56.7% (active) with COLO 205 colon; 77.6% in the experiment on DU-145 prostate; -11.3% (active) in the experiment with K-562 leukemia. The growth was -91.6% (active) in the experiment on MALME-3M melanoma; 38.6% with MDA-MB-231 breast; 72.7% in the experiment with SF-268 CNS; 93.7% in the experiment on SF-295 CNS; 64.4% in the experiment with SF-539 CNS; -53.2% (active) in the experiment with UACC-257 melanoma. In the experiment with M14 melanoma, the growth is 11%.
Consider `O=C1c2ccccc2C(=O)c2c(NCCN=Cc3ccccc3O)cccc21`, for which the growth in the experiment on NCI-H23 lung is 66.6%; with NCI-H226 lung, 56.3%; in the experiment with NCI-H322M lung, 68.3%; with HOP-62 NSCLC it was 21.7%; in the experiment on NCI-H460 lung, 20.9%; in the experiment with HOP-92 NSCLC it was 32%. Besides, the growth in the experiment with NCI-H522 lung is 58.2%; with A549/ATCC NSCLC, 49%; in the experiment on 786-0 renal, -48.4% (active); with COLO 205 colon, 42.2%; with DU-145 prostate, -26% (active); with K-562 leukemia, 41.6%. For the same compound, the growth in the experiment on MALME-3M melanoma was 80.2%; in the experiment with MDA-MB-231 breast, 66.3%; with SF-268 CNS, 51.2%; in the experiment on SF-295 CNS it was 2.48% (active); with SF-539 CNS it was 62%; with UACC-257 melanoma, -14.3% (active). Further, the growth with M14 melanoma was 35.6%.
